Measured values from PubChem BioAssay AID686970 (National Center for Advancing Translational Sciences (NCATS), 2013).
The campaign covered roughly 360,000 compounds. About 6,000 (1.7%) were called active. Roughly 8% stayed inconclusive and do not appear here. The sample as a whole holds a higher share of actives than the screen did. Values without a mark were called inactive. Calls come from the whole dose curve; as a rule, active = well fitted cell-killing curve with a large enough effect; inconclusive = small, poorly fitted or top-dose-only effect, or effect the other way; inactive = flat fitted curve, though single readings scatter.

test: qHTS for induction of synthetic lethality in tumor cells producing 2HG: qHTS for the HT-1080-NT fibrosarcoma cell line; conditions: HT-1080-NT fibrosarcoma viability, CellTiter-Glo ATP luminescence, 48 h; series mostly up to 46.1 µM; activity, negative = less viability: at the top concentration;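 note: NT is the 2HG producing partner of a matched IDH1 knockdown line; nearly all actives have a fitted effect of over 55% in size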;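 for activity, negative = less viability: 0% = DMSO-treated cells and -100% = media-only wells without cells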
Procedure, shortened: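 Toxicity toward the 2HG-producing NT line was scored as %Activity, normalised to DMSO and no-cell wells, from CellTiter-Glo luminescence after 48 hours' treatment.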
Potency is the fitted concentration of half-maximal effect.

Row | SMILES | activity, negative = less viability | Potency
1 | COc1ccc(CNC(=O)C2CC(c3ccc(C(F)(F)F)cc3)=NO2)cc1 (configuration not stated) | -10.4% | –
2 | Cc1cc(Cl)ccc1-c1nc(NCCN(C)C)nc2ccsc12 | – | 20.6 µM (active)
3 | CCc1nc2c(OCCOc3ccc(F)cc3)cccn2c1N(C)C(=O)c1ccccc1F | -10.6% | –
4 | O=C(O)c1ccccc1Cc1ccc(F)c2ccccc12 | -0.43% | –
5 | COCOCCn1cc(CN2CCS(=O)(=O)N(Cc3ccc(-c4ccccc4)cc3)C(CC(C)C)C2=O)nn1 (configuration not stated) | -10% | –
6 | CCc1nc(C)cn1S(=O)(=O)c1cc(OC)c(C)cc1C | -3.6% | –
7 | CCCCNC(=O)CSc1nc2n[nH]c(C)c2c(=N)n1-c1cccc(Cl)c1C | 1.53% [at 9.24 µM] | –
8 | O=C(Cc1ccccc1)Nc1ccc(NC(=O)c2cccnc2)cc1 | 12.2% | –
9 | O=S(=O)(NCc1cccnc1)c1ccc(Br)s1 | 1.84% | –
10 | N#Cc1ccc(C(C(=O)NCc2ccccc2)n2c(=O)c(-c3ccco3)nc3ccccc32)cc1 (configuration not stated) | -3.23% | –
11 | COc1cccc(C(=O)Nc2ccc(N3CCCC3)cc2)c1 | – | 20.6 µM (active)
12 | CC(=O)Nc1cc(-c2cccc(CO)c2)cn2c(-c3cccc(C(F)(F)F)c3)cnc12 | 11.9% | –
13 | CCc1oc(-c2ccc(OC)cc2)c(C(=O)OCCCCCO)c1C(C)OCCO (configuration not stated) | -8.86% | –
14 | CCOC(=O)C(C)n1cnc2c(nnn2-c2cccc(OC)c2)c1=O (configuration not stated) | 11.1% | –
15 | Cc1oc2c(F)c(F)c(F)c(F)c2c1S(=O)(=O)Nc1cccc(C(F)(F)F)c1 | – | 3.26 µM (active)
16 | COc1ccc(CN2C(=O)C(CC(=O)NCCN3CCOCC3)CC(C(=O)N(C(C)C)C(C)C)=C2C)cc1 (configuration not stated) | 1.88% | –
17 | Cc1cccc(S(=O)(=O)N(C)C[C@@H]2OCc3cnnn3CCCC(=O)N([C@H](C)CO)C[C@@H]2C)c1 | -1.34% | –
18 | Cc1cc(OCc2ccc(C(=O)Nc3ccc(C(=O)O)cc3)o2)ccc1Cl | – | 11.6 µM (active)
19 | COc1ccc(CCCc2nnc(SCc3nc4ccccc4c(=O)[nH]3)n2C)cc1 | -18% | –
20 | Oc1cc2c(cc1O)CN(C(=S)NCCc1ccc(Cl)cc1)CCC2 | – | 31.6 µM (active)
21 | CN(C)C(CNC(=O)c1cc2ccccc2o1)c1ccccc1 (configuration not stated) | -8.25% | –

Row | SMILES | activity, negative = less viability | Potency
22 | COc1ccccc1Cc1c(-c2ccc(Cl)cc2)nc2ccc(Cl)cn12 | -12.4% | –
23 | O=C1NC(c2ccccc2)Oc2ccccc21 (configuration not stated) | 6.8% | –
24 | O=C(CCl)Nc1cccc(CP(=O)(c2ccccc2)c2ccccc2)c1 | – | 4.11 µM (active)
25 | C[C@@H](NC(=O)OC(C)(C)C)c1nnc(S(=O)(=O)Cc2ccccc2)o1 | – | 16.4 µM (active)
26 | CC1CN(C(=O)c2cccc(NS(=O)(=O)c3ccc(Br)cc3)c2)CC(C)O1 (configuration not stated) | -3.46% | –
27 | CN(C)c1ccc(C2N(C)C(=O)c3ccccc3N2C)cc1 (configuration not stated) | -5.29% | –
28 | COc1ccc(/C=C(\C#N)c2c[nH]c3ccccc23)cc1 | – | 0.411 µM (active)
29 | Cc1ccc([C@@H]2CC(=O)[C@@H]3CN(S(=O)(=O)c4ccc(C)cc4)[C@H](c4ccccc4F)C[C@@H]3N2S(=O)(=O)c2ccc(Cl)cc2)cc1 | 19.9% | –
30 | CCOC(=O)c1cc(-c2sc(NC(=O)c3ccccc3)nc2C)n(Cc2ccccc2)n1 | -27.9% | –
31 | COC(=O)c1sc(NC(=S)NC(=O)c2ccc(C)cc2)nc1C | 17.2% | –
32 | COc1ccc(CN2CCCC(CNC(=O)c3ccc(F)cc3)C2)cc1OC (configuration not stated) | 4.21% | –
33 | Cc1ccc(Cc2c(-c3ccc(Cl)cc3)nc3c4ccccc4ccn23)cc1 | -19% | –
34 | Cc1cccc(C(=O)C(O)(c2ccccc2)C2CCCCC2=O)c1 (configuration not stated) | -18.7% | –
35 | COc1ccc(OC)c(NC(=O)N[C@H](Cc2ccccc2)C(=O)NN)c1 | -17.7% | –
36 | CCC(C)Sc1nc2c(c(=O)[nH]c(=O)n2C)n1CC(O)COc1cccc2ccccc12 (configuration not stated) | -3.75% | –
37 | CCOC1=C2CN(S(=O)(=O)c3ccc(C)cc3)[C@H](c3cccs3)C[C@H]2[C@H]2C(=O)N(c3ccccc3)C(=O)[C@H]2C1 | 14.8% | –
38 | CS(=O)(=O)N1CCCCC1c1cc(C(=O)NCc2ccccc2)no1 (configuration not stated) | 23.6% | –
39 | OC(c1ccccc1)c1nc(/C=C/c2ccc(C(F)(F)F)cc2)cs1 (configuration not stated) | -18.6% | –
40 | CCCOc1ccc(/C=N/NC(=O)C2CC2)c(OCCC)c1 | -1.92% | –
41 | O=[N+]([O-])c1ccccc1NCc1ccccc1Cl | -10.6% | –
42 | N#Cc1ccc(-c2ccc3nccn3c2)cc1 | 11.3% | –

Row | SMILES | activity, negative = less viability | Potency
43 | Cc1nnsc1S(=O)(=O)Cc1ccccc1Cl | 6.73% | –
44 | O=C(C[C@H]1C[C@@H]2c3cc(NC(=O)C4CCC4)ccc3O[C@@H]2[C@H](CO)O1)NC1CCCCC1 | 4.93% | –
45 | COc1ccc(CC(NC(C)=O)C(=O)NC2CCN(C(=O)C3CC3)CC2)cc1OC (configuration not stated) | 21% | –
46 | Cc1ccc(NS(=O)(=O)c2ccc(C(C)(C)C)cc2)cn1 | 1.12% | –
47 | CC(C)(O)C(=O)NN(C(=O)c1ccccc1)c1cccc(Br)c1 | 9.85% | –
48 | CCCc1ccc(S(=O)(=O)N2CCN(C(=O)c3cc(C)on3)CC2)cc1 | 1.01% | –
49 | CCS(=O)(=O)Nc1cccc(-c2cc(-c3ccccc3)c3cc(C)ccc3n2)c1 | – | 23.1 µM (active)
50 | CC1(C)OC(=O)C2=C(C[C@@H](C3CCCC3)O[C@@H]2c2ccc(Cl)cc2)O1 | -0.447% | –
51 | CCOc1ccc(CCN2C(=O)C(=O)N([C@@H](CC(C)C)CN3CCC[C@H]3CN3C(=O)C(=O)NC[C@@H]3Cc3ccccc3)C[C@@H]2CC(C)C)cc1 | 11.6% | –
52 | CC(=O)c1cccc(-c2cnc3c(NC=O)cc(-c4ccccc4Oc4ccccc4)cn23)c1 | -41.4% | –
53 | CCCNC(=O)C[C@@H]1CC[C@@H]2[C@H](COC[C@H](O)CN2C(=O)c2cc(Cl)cc(Cl)c2)O1 | 10.8% | –
54 | CCc1nc2ccc(C(=O)N3CCC(O)(Cc4ccccc4)CC3)cn2c1N(C)C(=O)Cc1ccccc1 | 16.9% | –
55 | CCC(Oc1ccccc1)C(=O)OCC(=O)Nc1c(C)nn(-c2ccccc2)c1C (configuration not stated) | 13.5% | –
56 | Cc1[nH]c(=O)c(C(=O)/C=C/c2ccccc2)c2c1CCCC2 | – | 7.08 µM (active)
57 | CCC(CC)C(C(=O)NC1CCCC1)N1CCN(c2cc(C)nc3ccccc23)CC1 (configuration not stated) | -28.7% | –
58 | COc1ccc(C(=O)N/N=C2\CCS(=O)(=O)c3ccc(F)cc32)cc1OC | – | 20.6 µM (active)
59 | COCC1CCCCN1C(=O)c1cc(COc2ccc(C)c(C)c2)on1 (configuration not stated) | -2.08% | –
60 | CC(C)(C)C1CCC(=O)N2CCC[C@]2(c2ccccc2)C1 (some centres not stated) | 0.351% | –
61 | Oc1c(Cl)cc(Cl)c(Cl)c1Cc1c(O)c(Cl)cc(Cl)c1Cl | – | 5.8 µM (active)
62 | FC(F)(F)c1ccccc1Cc1c(-c2ccccc2)nc2c3ccccc3ccn12 | 3.49% | –
